Measurements from PubChem BioAssay (EPA / NIEHS).
Results filed as inconclusive are left out. Active and inactive are the calls of the source. How the source made its calls: active means hit-call score of the fitted dose curve at least 0.9, where 1 is the maximum; inconclusive means response in the unintended direction; inactive means score below 0.9.

Biological target: human CYP2D6, CYP2D6 (gene 1565) (UniProt P10635)
Assay: NVS_ADME_hCYP2D6: NovaScreen (NVS) CYP450-related Enzyme Activity (ADME) Assay for human CYP2D6 (AID 2283107)
Procedure, shortened: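 Biochemical fluorescence assay, insect-cell-derived enzyme. Read at 1 h; inhibition taken from loss of signal against acetonitrile. Screened at 10 uM in duplicate, with concentration series for actives.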

human CYP2D6, CYP2D6 (gene 1565), sequence (P10635 whole entry, looked up): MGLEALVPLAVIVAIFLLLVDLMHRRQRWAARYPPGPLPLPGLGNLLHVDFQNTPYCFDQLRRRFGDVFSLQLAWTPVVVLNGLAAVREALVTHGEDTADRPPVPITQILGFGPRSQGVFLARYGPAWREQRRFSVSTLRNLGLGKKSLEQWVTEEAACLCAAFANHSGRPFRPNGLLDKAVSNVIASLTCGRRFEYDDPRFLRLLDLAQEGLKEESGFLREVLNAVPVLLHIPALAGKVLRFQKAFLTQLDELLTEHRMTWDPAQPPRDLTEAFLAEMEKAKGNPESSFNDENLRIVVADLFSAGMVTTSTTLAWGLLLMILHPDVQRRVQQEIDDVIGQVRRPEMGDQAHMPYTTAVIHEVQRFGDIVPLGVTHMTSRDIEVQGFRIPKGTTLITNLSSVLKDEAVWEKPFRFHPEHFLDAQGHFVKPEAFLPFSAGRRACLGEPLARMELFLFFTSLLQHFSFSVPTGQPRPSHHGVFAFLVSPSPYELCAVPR

| Structure (SMILES) | outcome | AC50 |
| --- | --- | --- |
| Cc1cc(C)n(CO)n1 | inactive | – |
| CC(C)[N+](C)(CCOC(=O)C1c2ccccc2Oc2ccccc21)C(C)C | – | 0.741 µM (active) |
| CCc1occc(=O)c1O | – | 3.97 µM (active) |

Biological target: Cytochrome P450 3A4 (Homo sapiens) (UniProt P08684)
Assay: NVS_ADME_hCYP3A4: NovaScreen (NVS) CYP450-related Enzyme Activity (ADME) Assay for human CYP3A4 (AID 2283110)
Procedure, shortened: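 Compounds screened in duplicate at 10 uM, with follow-up concentration-response for actives, against insect-cell-expressed recombinant enzyme. Activity read by fluorescence 0.33 h after dosing; loss of signal versus acetonitrile control indicates inhibition.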

Cytochrome P450 3A4 (Homo sapiens), sequence (P08684 whole entry, looked up): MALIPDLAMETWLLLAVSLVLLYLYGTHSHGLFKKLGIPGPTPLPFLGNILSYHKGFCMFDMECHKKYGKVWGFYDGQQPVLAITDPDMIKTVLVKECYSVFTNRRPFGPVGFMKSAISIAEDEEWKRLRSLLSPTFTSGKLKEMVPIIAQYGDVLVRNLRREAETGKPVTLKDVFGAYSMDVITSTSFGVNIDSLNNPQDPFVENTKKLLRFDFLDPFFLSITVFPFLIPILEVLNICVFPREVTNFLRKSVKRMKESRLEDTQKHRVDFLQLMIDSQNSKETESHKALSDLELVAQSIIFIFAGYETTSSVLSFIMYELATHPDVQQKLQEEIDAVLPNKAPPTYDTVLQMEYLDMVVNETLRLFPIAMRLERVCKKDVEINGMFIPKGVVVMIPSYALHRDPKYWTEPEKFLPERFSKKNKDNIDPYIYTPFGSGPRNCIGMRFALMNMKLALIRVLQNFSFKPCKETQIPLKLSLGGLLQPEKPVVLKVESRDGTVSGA

| Structure (SMILES) | outcome |
| --- | --- |
| C=CC(=O)OCC(C)OCC(C)OCC(C)OC(=O)C=C (configuration not stated) | inactive |
| Oc1c(Cl)cc(Cl)c(Cl)c1Cl | inactive |
| CC1=C(O)C(=O)C(C)O1 (configuration not stated) | inactive |
| Cc1c(O)cccc1O | inactive |

Biological target: Cytochrome P450 2C19 (Homo sapiens) (UniProt P33261)
Assay: NVS_ADME_hCYP2C19: NovaScreen (NVS) CYP450-related Enzyme Activity (ADME) Assay for human CYP2C19 (AID 2283113);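 further: potency for inhibition seen as loss of fluorescent signal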
Procedure, shortened: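 Biochemical CYP2C19 inhibition screen: insect-cell recombinant protein plus fluorescent substrate, 1 h, fluorescence intensity. Acetonitrile defined baseline activity. Single 10 uM concentration in duplicate, with concentration-response follow-up for actives.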

| Structure (SMILES) | AC50 |
| --- | --- |
| C=CC(=O)OCCCCCCCC(C)C | 1.67 µM (active) |
| CCOC(=O)C1=NOC(c2ccccc2)(c2ccccc2)C1 | 1.8 µM (active) |
| c1ccc2sc(SSN3CCOCC3)nc2c1 | 0.01 µM (active) |
| Cc1cc(C)n(CO)n1 | 4.01 µM (active) |
| Cc1ccc([N+](=O)[O-])cc1N | 4.92 µM (active) |

Biological target: human Caspase 5 (CASP5), CASP5 (gene 838) (UniProt P51878)
Assay: NVS_ENZ_hCASP5: NovaScreen (NVS) Enzymatic Assay for human Caspase 5 (CASP5) (AID 2283137)
Procedure, shortened: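 Fluorescent substrate readout of CASP5 activity (loss-of-signal), measured 2 h post-dose. Protein expressed in E. coli. Primary screen duplicate at 25 uM; actives meeting threshold (e.g., 30% inhibition) rerun singleton, max 50 uM.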

human Caspase 5 (CASP5), CASP5 (gene 838), sequence (P51878 whole entry, looked up): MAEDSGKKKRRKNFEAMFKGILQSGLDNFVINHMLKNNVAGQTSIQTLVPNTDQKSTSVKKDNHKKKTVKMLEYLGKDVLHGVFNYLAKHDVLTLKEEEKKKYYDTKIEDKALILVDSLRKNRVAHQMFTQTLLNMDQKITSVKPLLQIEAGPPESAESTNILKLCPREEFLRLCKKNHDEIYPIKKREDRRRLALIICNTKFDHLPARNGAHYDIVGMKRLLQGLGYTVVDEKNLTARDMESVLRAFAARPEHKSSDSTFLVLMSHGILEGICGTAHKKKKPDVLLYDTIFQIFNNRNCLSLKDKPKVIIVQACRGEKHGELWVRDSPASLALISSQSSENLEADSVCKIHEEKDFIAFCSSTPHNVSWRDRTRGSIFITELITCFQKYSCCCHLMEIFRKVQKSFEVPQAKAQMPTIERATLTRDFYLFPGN

| Structure (SMILES) | outcome | AC50 |
| --- | --- | --- |
| Fc1ccc(Br)cc1 | inactive | – |
| CO[Si](CCCS)(OC)OC | – | 25 µM (active) |
| COc1ccc(C(=O)/C(Br)=C\C(=O)O)cc1 | – | 18.5 µM (active) |
| CCOC(=O)/C=C\C(=O)OCC | inactive | – |
| CCOC(=O)C1=NOC(c2ccccc2)(c2ccccc2)C1 | inactive | – |

Biological target: human Beta-secretase (BACE), BACE1 (gene 23621) (UniProt P56817)
Assay: NVS_ENZ_hBACE: NovaScreen (NVS) Enzymatic Assay for human Beta-secretase (BACE) (AID 2283140);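 further: hits are inhibitors that reduce fluorescent substrate signal versus DMSO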
Procedure, shortened: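 SF9-expressed enzyme, cell-free; fluorescent substrate readout after 1 h. Screened at 25 uM single concentration, duplicate; hits retested in concentration series. Activity relative to DMSO baseline, loss-of-signal.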

human Beta-secretase (BACE), BACE1 (gene 23621), sequence (P56817 whole entry, looked up): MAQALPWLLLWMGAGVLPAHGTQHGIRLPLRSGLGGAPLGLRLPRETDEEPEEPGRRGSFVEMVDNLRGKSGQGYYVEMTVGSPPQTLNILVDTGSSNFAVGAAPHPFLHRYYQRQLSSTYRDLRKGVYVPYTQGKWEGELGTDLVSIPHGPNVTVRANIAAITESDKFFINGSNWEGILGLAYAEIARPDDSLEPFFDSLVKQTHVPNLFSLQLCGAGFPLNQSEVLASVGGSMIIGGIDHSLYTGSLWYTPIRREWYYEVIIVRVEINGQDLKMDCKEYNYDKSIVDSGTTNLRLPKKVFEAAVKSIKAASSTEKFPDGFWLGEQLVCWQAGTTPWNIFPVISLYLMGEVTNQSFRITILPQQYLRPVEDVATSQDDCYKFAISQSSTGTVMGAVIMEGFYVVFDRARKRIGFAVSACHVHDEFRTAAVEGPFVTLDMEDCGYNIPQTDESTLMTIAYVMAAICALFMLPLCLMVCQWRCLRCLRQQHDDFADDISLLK

| Structure (SMILES) | AC50 |
| --- | --- |
| C=CCCCCCCCCC=O | 13.1 µM (active) |
| COc1ccc(C(=O)/C(Br)=C\C(=O)O)cc1 | 39.1 µM (active) |
| COC(OC)(C(=O)c1ccccc1)c1ccccc1 | 43.1 µM (active) |

Biological target: human Dual Specificity Protein Phosphatase 3 (DUSP3), DUSP3 (gene 1845) (UniProt P51452)
Assay: NVS_ENZ_hDUSP3: NovaScreen (NVS) Enzymatic Assay for human Dual Specificity Protein Phosphatase 3 (DUSP3) (AID 2283152);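 further: phosphatase activity of recombinant human DUSP3 on a fluorogenic substrate without cells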
Procedure, shortened: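 Cell-free fluorescence-intensity enzyme activity assay with recombinant protein and substrate; loss of signal fitted relative to DMSO baseline. Primary screen in duplicate at 25 uM, actives then run in concentration series; measured 0 h after dosing.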

human Dual Specificity Protein Phosphatase 3 (DUSP3), DUSP3 (gene 1845), sequence (P51452 whole entry, looked up): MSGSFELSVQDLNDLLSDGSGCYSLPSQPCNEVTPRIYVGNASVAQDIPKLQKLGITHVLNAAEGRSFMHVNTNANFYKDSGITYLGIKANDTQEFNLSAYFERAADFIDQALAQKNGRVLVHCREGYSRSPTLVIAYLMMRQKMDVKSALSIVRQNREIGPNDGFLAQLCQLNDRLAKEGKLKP

| Structure (SMILES) | AC50 |
| --- | --- |
| Fc1ccc(Br)cc1 | 13.7 µM (active) |
| CC(C)CCCCCOC(=O)CS | 25 µM (active) |
| CCOC(=O)/C=C\C(=O)OCC | 14.7 µM (active) |
| c1ccc2sc(SSN3CCOCC3)nc2c1 | 1.39 µM (active) |
| C=CC(=O)NC(C)(C)C | 13.6 µM (active) |

Biological target: human Ephrin type-A Receptor 1 (EphA1), EPHA1 (gene 2041) (UniProt P21709)
Assay: NVS_ENZ_hEphA1: NovaScreen (NVS) Enzymatic Assay for human Ephrin type-A Receptor 1 (EphA1) (AID 2283158);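 further: activity is signal loss versus DMSO meaning EphA1 kinase inhibition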
Procedure, shortened: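 Here the EphA1 protein is recombinant and the substrate fluorescent, with electrophoretic separation before fluorescence detection at 1 hour. Signal loss against DMSO defines activity; plate controls included; follow-up concentration series reach 50 uM.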

human Ephrin type-A Receptor 1 (EphA1), EPHA1 (gene 2041), sequence (P21709 whole entry, looked up): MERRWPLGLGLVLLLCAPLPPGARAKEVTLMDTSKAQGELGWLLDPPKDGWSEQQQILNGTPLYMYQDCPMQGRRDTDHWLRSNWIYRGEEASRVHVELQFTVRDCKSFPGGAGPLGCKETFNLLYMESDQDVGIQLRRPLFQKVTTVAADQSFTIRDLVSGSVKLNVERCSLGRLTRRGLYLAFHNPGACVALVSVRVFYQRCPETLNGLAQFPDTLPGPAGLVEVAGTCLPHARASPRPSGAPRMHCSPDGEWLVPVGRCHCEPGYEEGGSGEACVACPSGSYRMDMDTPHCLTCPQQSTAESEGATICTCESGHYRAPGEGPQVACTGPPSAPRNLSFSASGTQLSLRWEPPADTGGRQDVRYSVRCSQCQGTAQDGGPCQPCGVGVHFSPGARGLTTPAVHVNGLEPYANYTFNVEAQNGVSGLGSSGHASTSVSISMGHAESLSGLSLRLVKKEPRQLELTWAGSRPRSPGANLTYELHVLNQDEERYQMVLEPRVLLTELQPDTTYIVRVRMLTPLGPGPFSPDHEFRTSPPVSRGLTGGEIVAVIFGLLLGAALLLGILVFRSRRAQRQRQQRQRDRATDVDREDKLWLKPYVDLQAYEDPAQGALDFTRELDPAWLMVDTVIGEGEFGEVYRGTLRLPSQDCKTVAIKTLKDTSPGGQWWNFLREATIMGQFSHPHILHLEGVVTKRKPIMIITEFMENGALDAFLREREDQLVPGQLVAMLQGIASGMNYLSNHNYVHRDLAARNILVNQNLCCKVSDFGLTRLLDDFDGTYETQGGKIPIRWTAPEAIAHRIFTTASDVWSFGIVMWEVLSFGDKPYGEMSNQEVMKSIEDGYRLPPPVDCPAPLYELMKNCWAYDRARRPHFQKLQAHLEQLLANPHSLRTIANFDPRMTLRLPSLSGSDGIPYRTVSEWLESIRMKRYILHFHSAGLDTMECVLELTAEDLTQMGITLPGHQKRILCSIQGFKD

| Structure (SMILES) | outcome |
| --- | --- |
| C=CC(=O)OCCCCCCCC(C)C | inactive |
| Nc1ncnc2nc[nH]c12 | inactive |
| O=C(Oc1ccccc1)c1ccccc1C(=O)Oc1ccccc1 | inactive |
| CC(=O)CC(=O)Nc1ccccc1C | inactive |
| CCCCOCCOCCOC(C)=O | inactive |
| CCOc1ccc(NC(N)=O)cc1 | inactive |
| Nc1cccc(N)n1 | inactive |
| CC(=O)OC(C)c1ccccc1 (configuration not stated) | inactive |
| CC=C(C)C(C)=O | inactive |
| C=CC(=O)OCC(C)OCC(C)OCC(C)OC(=O)C=C (configuration not stated) | inactive |
| CC/C=C\CCOC(=O)c1ccccc1O | inactive |
| CC=C(C)C=CC=C(C)C | inactive |
| C=C(C)OC(C)=O | inactive |
| CC(C)CO | inactive |
| CC1=C(O)C(=O)C(C)O1 (configuration not stated) | inactive |
| COC(OC)(C(=O)c1ccccc1)c1ccccc1 | inactive |
| CCCCCC1=CCCC1=O | inactive |
